In all, about 1,100 compounds were measured (“Wnt reporter firefly/Renilla luciferase ratio relative to plate median”: median about 1.1, highest 2% from about 1.6 on). What follows is part of a selection rich in the highest values, with near analogues and random picks from the rest.
System: HEK293T (UBE3A T485A transfected, BAR Wnt reporter)
Assay: Wnt reporter firefly/Renilla luciferase ratio relative to plate median (fold (linear ratio)); higher = more Wnt/beta-catenin reporter activation
Details: 24 h
In short: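 HEK293T cells were grown in DMEM with 10% FBS at 37°C and 5% CO2, at 4500 cells/well in white 384-well plates. They were transfected with a BAR firefly luciferase Wnt reporter, TK-Renilla and an expression plasmid using Fugene 6. Four hours later, robots dosed the chemicals at 0.01–100 uM for 24 h, followed by Dual-Glo luciferase readout. Wnt activity (firefly/Renilla ratio) and cell health (raw Renilla) were median-centred per plate, averaged over four biological replicates.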

| SMILES | Wnt reporter firefly/Renilla luciferase ratio (concentration: 0.1 uM) | Wnt reporter firefly/Renilla luciferase ratio (concentration: 1 uM) | Wnt reporter firefly/Renilla luciferase ratio (concentration: 10 uM) | Wnt reporter firefly/Renilla luciferase ratio (concentration: 100 uM) | Wnt reporter firefly/Renilla luciferase ratio (concentration: 0.01 uM) |
| --- | --- | --- | --- | --- | --- |
| c1ccc2c(c1)-c1cccc3c1c-2cc1ccccc13 [Benzo(b)fluoranthene] | 1.22 | 1.22 | 1.45 | 1.45 | – |
| COC(=O)CC(=O)OC [Dimethyl malonate] | 1.02 | 1.16 | 0.907 | 1.28 | – |
| CC1(C)C(=O)N(Cl)C(=O)N1Cl [1,3-Dichloro-5,5-dimethylhydantoin] | 0.845 | 0.849 | 0.887 | 1.63 | – |
| CC(C)NCC(O)c1ccc(O)c(O)c1.Cl (stereo unspecified) [Isoproterenol hydrochloride] | 1.1 | 1.23 | 1.15 | 0.309 | – |
| CS(=O)(=O)c1ccc([C@@H](CC2CCCC2)C(=O)Nc2cnccn2)cc1Cl | 1.12 | 1.16 | 0.922 | 0.278 | – |
| Oc1ccc2ccccc2c1/N=N/c1ccccc1 [C.I. Solvent Yellow 14] | 1.12 | 1.2 | 1.14 | 1.37 | – |
| CCCCCCCCCCCCc1ccccc1 [Dodecylbenzene] | 1.06 | 1.03 | 1.08 | 0.984 | – |
| Cl.NCC1(Cc2noc(=O)[nH]2)CCCCC1 | 0.992 | 0.928 | 0.857 | 1.16 | – |
| Cc1ccc2ncccc2c1 [6-Methylquinoline] | 0.931 | 0.836 | 1.29 | 1.81 | – |
| COc1cc(S(=O)(=O)[O-])c(C)cc1/N=N/c1c(O)ccc2cc(S(=O)(=O)[O-])ccc12.[Na+].[Na+] | 1.19 | 1 | 1.45 | 2.21 | – |
| CCOC(=O)c1ccc(O)cc1 [Ethylparaben] | 0.886 | 0.966 | 0.941 | 0.734 | – |
| c1ccc2[nH]c(-c3cscn3)nc2c1 [Thiabendazole] | 1.03 | 1.08 | 1.27 | 1.24 | 1.24 |
| C1N2CN3CN1CN(C2)C3 [Methenamine] | 1.17 | 1.16 | 1.23 | 1.71 | – |
| c1ccc2ncccc2c1 [Quinoline] | 0.857 | 1.13 | 1.43 | 1.26 | – |
| CCCCCCC(CCCCCCCCCCC(=O)OCC(COC(C)=O)OC(C)=O)OC(C)=O (stereo unspecified) [Grinstad Soft-N-Safe] | 0.94 | 1.29 | 1.08 | 1.54 | – |
| CCCCC(CC)COC(=O)CCCCCCCCC(=O)OCC(CC)CCCC (stereo unspecified) [Bis(2-ethylhexyl) decanedioate] | 0.935 | 1.08 | 1.07 | 1.12 | – |
| CC(C)(C)c1cc(/C=C2\SC(=N)NC2=O)cc(C(C)(C)C)c1O.CS(=O)(=O)O [Darbufelone mesylate] | 1.11 | 0.907 | 1.28 | – | – |
| OCCNCCO [Diethanolamine] | 1.17 | 0.992 | 1.4 | 2.49 | – |
| CN(C)[C@@H]1C(O)=C(C(N)=O)C(=O)[C@@]2(O)C(O)=C3C(=O)c4c(O)cccc4[C@@](C)(O)[C@H]3C[C@@H]12 [Tetracycline] | 1.15 | 1.17 | 1.43 | 0.703 | – |
| COc1ccc([N+](=O)[O-])cc1N [2-Methoxy-5-nitroaniline] | 0.964 | 0.988 | 1.04 | 1.14 | – |

| SMILES | Wnt reporter firefly/Renilla luciferase ratio (concentration: 0.1 uM) | Wnt reporter firefly/Renilla luciferase ratio (concentration: 1 uM) | Wnt reporter firefly/Renilla luciferase ratio (concentration: 10 uM) | Wnt reporter firefly/Renilla luciferase ratio (concentration: 100 uM) | Wnt reporter firefly/Renilla luciferase ratio (concentration: 0.01 uM) |
| --- | --- | --- | --- | --- | --- |
| CCCCc1oc2ccccc2c1C(=O)c1cc(I)c(OCCN(CC)CC)c(I)c1.Cl [Amiodarone hydrochloride] | 1.18 | 1.09 | 1 | 1.11 | – |
| O=c1[nH]c2ccc(S(=O)CCN3CCC(Cc4ccc(F)cc4)CC3)cc2o1 (stereo unspecified) [Besonprodil] | 1.11 | 0.965 | 0.993 | 0.313 | – |
| c1ccc(Nc2ccccc2)cc1 [Diphenylamine] | 1.08 | 1.19 | 1.18 | 1.24 | 1.05 |
| CN(C)[C@@H]1C(O)=C(C(N)=O)C(=O)[C@@]2(O)C(O)=C3C(=O)c4c(O)cccc4[C@@](C)(O)[C@H]3[C@H](O)[C@@H]12.Cl [Oxytetracycline hydrochloride] | 1.09 | 1.03 | 0.562 | 0.0778 | – |
| O=C(O)c1cc(/N=N/c2ccc(S(=O)(=O)Nc3ccccn3)cc2)ccc1O [Sulfasalazine] | 0.944 | 0.993 | 1.33 | 3.01 | – |
| CC(=O)OC/C=C(\C)CCC=C(C)C [Geranyl acetate] | 1.1 | 0.97 | 1.27 | 1.23 | – |
| Cc1ncc([C@@H](CCCCCCc2ccc3c(n2)NCCC3)CC(=O)O)cn1 | 1.25 | 1.42 | 1.78 | 1.55 | – |
| CN(C)[C@@H]1C(O)=C(C(N)=O)C(=O)[C@@]2(O)C(O)=C3C(=O)c4c(O)cccc4[C@@](C)(O)[C@H]3[C@H](O)[C@@H]12.O.O [Oxytetracycline dihydrate] | 2.3 | 1.22 | 1.34 | 0.951 | 1.55 |
| CC1(C)C(=O)N(Br)C(=O)N1Br [1,3-Dibromo-5,5-dimethylhydantoin] | 0.79 | 1.01 | 1.06 | 1.25 | – |
| O=S(=O)([O-])c1ccc(/N=N/c2c(O)ccc3cc(S(=O)(=O)[O-])ccc23)cc1.[Na+].[Na+] [FD&C Yellow 6] | 1.08 | 0.966 | 1.22 | 2.05 | – |
| O=C1c2c(O)cccc2Cc2cccc(O)c21 [Anthralin] | 0.825 | 1.04 | 1.46 | 0.798 | – |
| C[C@@H]1C[C@H]2[C@@H]3CCC4=CC(=O)C=C[C@]4(C)[C@@]3(F)[C@@H](O)C[C@]2(C)[C@@]1(O)C(=O)COP(=O)([O-])[O-].[Na+].[Na+] [Dexamethasone sodium phosphate] | 1.15 | 1.09 | 1.2 | 0.968 | – |
| Oc1ccc(O)cc1 [Hydroquinone] | 0.941 | 0.865 | 0.902 | 0.377 | – |
| [Cl-].[Li+] | 0.845 | 0.926 | 0.875 | 1.27 | 0.768 |
| C[C@]12CC[C@@H]3c4ccc(O)cc4CC[C@H]3[C@@H]1CC[C@H]2O [17alpha-Estradiol] | 0.699 | 1.04 | 0.715 | – | – |
| CN1CCC[C@H]1c1cccnc1 [Nicotine] | 1.15 | 1.19 | 1.12 | 1.18 | – |
| Cc1occc1C(=O)Nc1ccc(C(=O)N2CCC(F)(F)/C(=C\C(=O)N3CCC(N4CCCCC4)CC3)c3ccccc32)cc1.Cc1occc1C(=O)Nc1ccc(C(=O)N2CCC(F)(F)/C(=C\C(=O)N3CCC(N4CCCCC4)CC3)c3ccccc32)cc1.O=C(O)/C=C/C(=O)O | 1.22 | 0.982 | 0.94 | – | – |
| NC(CCCP(=O)(O)O)C(=O)O (racemic) | 1.19 | 0.925 | 0.918 | 1.69 | 1.35 |
| Cc1nc(-c2ccc3c(c2)CCN(CCC2CCC(NC(=O)/C=C/c4ccc(F)cc4)CC2)CC3)no1.Cl (stereo unspecified) | 1.22 | 0.948 | 0.916 | 0.983 | – |
| CC(C)(c1cc(Br)c(O)c(Br)c1)c1cc(Br)c(O)c(Br)c1 [3,3',5,5'-Tetrabromobisphenol A] | 1.05 | 0.95 | 1.03 | 0.332 | – |

| SMILES | Wnt reporter firefly/Renilla luciferase ratio (concentration: 0.1 uM) | Wnt reporter firefly/Renilla luciferase ratio (concentration: 1 uM) | Wnt reporter firefly/Renilla luciferase ratio (concentration: 10 uM) | Wnt reporter firefly/Renilla luciferase ratio (concentration: 100 uM) | Wnt reporter firefly/Renilla luciferase ratio (concentration: 0.01 uM) |
| --- | --- | --- | --- | --- | --- |
| Cc1ccc(C)c(C)c1 [1,2,4-Trimethylbenzene] | 0.982 | 0.965 | 0.884 | 1.09 | – |
| Cc1cnc(-c2cnc(NCCNc3ccc(C#N)cn3)nc2-c2ccc(Cl)cc2Cl)[nH]1 | 1.5 | 5.86 | 128 | – | 1.03 |
| CCN(CC)CCNc1ccc(CNC=O)c2sc3ccc(OC)cc3c(=O)c12 | 1.79 | 0.887 | 0.373 | – | – |
| CC(C)=CCCC(C)CCO (stereo unspecified) [Citronellol] | 1.07 | 0.904 | 1.18 | 1.64 | – |
| CCCCC(CC)COP(=O)(OCC(CC)CCCC)OCC(CC)CCCC (stereo unspecified) [Tris(2-ethylhexyl) phosphate] | 0.978 | 1.17 | 1.11 | 0.917 | – |
| CCCCC(CC)CO (stereo unspecified) [2-Ethyl-1-hexanol] | 0.976 | 0.988 | 1.62 | 0.964 | – |
| CC1CCC(NC(=O)N(CCCl)N=O)CC1 (stereo unspecified) [Semustine] | 0.921 | 0.986 | 0.864 | 0.475 | 1.09 |
| O=c1c(O)c(-c2ccc(O)c(O)c2)oc2cc(O)cc(O)c12 [Quercetin] | 1.1 | 1.09 | 1.38 | – | – |
| O=c1c(-c2ccc(O)cc2)coc2cc(O)ccc12 [Daidzein] | 1.11 | 1.11 | 1.12 | 0.372 | – |
| CC(C)CCO [Isopentyl alcohol] | 1.15 | 0.978 | 1.1 | 1.03 | – |
| O=c1c(-c2ccc(O)cc2)coc2cc(O)cc(O)c12 [Genistein] | 1.45 | 1.16 | 0.958 | 0.631 | 1.71 |
| COCCOC[C@H](CC1(C(=O)N[C@H]2CC[C@@H](C(=O)O)CC2)CCCC1)C(=O)Oc1ccc2c(c1)CCC2 [Candoxatril] | 1.15 | 1.05 | 1 | 0.894 | – |
| CC/C(=C(/CC)c1ccc(O)cc1)c1ccc(O)cc1 [Diethylstilbestrol] | 0.897 | 0.807 | 0.741 | 0.205 | – |
| COc1ccc(C(=O)Nc2nc3ccccc3c(NCc3ccccc3)c2C#N)cc1 | 1.27 | 1.14 | 0.744 | 0.357 | – |
| NC(=O)N1C(=O)C(C(=O)c2cc(Cl)cs2)c2cc(F)c(Cl)cc21 (stereo unspecified) | 0.988 | 0.996 | 1.38 | 1.26 | – |
| CC(C)c1cccc(C(C)C)c1 [1,3-Diisopropylbenzene] | 1.14 | 0.929 | 1.33 | 1.5 | – |
| C=CC(=C)CCC=C(C)C [Myrcene] | 1.05 | 0.768 | 1.02 | 1.15 | – |
| O=C([O-])c1[nH]n(-c2ccc(S(=O)(=O)[O-])cc2)c(=O)c1/N=N/c1ccc(S(=O)(=O)[O-])cc1.[Na+].[Na+].[Na+] [FD&C Yellow 5] | 1.26 | 0.877 | 1.26 | 1.86 | – |
| C[C@]12CC[C@@H]3c4ccc(O)cc4CC[C@H]3[C@@H]1CC[C@@H]2O [17beta-Estradiol] | 0.999 | 0.932 | 0.591 | – | – |
| C/C=C/c1ccc(OC)cc1 [(E)-Anethole] | 1.22 | 0.971 | 1.15 | 1.58 | – |

Source: the supplement of paper PMC9254222
